Experimental data: PubChem BioAssay
Active and inactive are the calls of the source.

What was measured:
[1] = E. coli DRC41 culture turbidity changes, primary screen, E. coli filamentation inducer project, strain DRC41, OD650, 48 h (AID 1152);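 also: E. coli MC1000 strain DRC41 lacking acrAB efflux pump and sulA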; details: E. coli DRC41 (acrAB sulA), higher = more signal, called active from +8 up or from −8 down
[2] = small-molecule binders of probe aLefty1, primary screen, biochemical, small-molecule microarray, 635/667 nm fluorescence (AID 1153); details: higher = more signal;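 also: score merges spot fluorescence with signal-to-noise ratio from the scanned slide images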
[3] = PSAC antagonists in infected red cells, primary screen, cell-based, P. falciparum Indochina, OD700, 1 h (AID 1154); details: P. falciparum Indochina infected RBC osmotic lysis, higher = more signal, called active from +8 up or from −8 down
[4] = PSAC antagonists in infected red cells, primary screen, cell-based, P. falciparum Indochina, OD700, 2 h (AID 1155);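 also: lysis reports solute entry through the parasite surface anion channel PSAC; channel blockers reduce lysis of infected cells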; details: P. falciparum Indochina infected erythrocytes, osmotic lysis OD700; higher = more signal, called active from +8 up or from −8 down
[5] = osmotic lysis modulators in infected erythrocytes, primary screen, PSAC antagonist project, cell-based, P. falciparum Indochina, OD700, 3 h (AID 1156); details: higher = more signal, called active from +8 up or from −8 down
[6] = PSAC antagonists in infected red cells, primary screen, cell-based, P. falciparum Indochina, OD700, 18 h (AID 1157); details: P. falciparum Indochina infected erythrocytes, osmotic lysis OD700, 18 h; higher = more signal, called active from +8 up or from −8 down
[7] = modulators of S6 phosphorylation in cells, primary screen, cell-based, A549, cytoblot, luminescence, serum-stimulated (AID 1158); details: A549 phospho-S6 cytoblot, 5 h, higher = more signal;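 also: serum-stimulated A549 lung adenocarcinoma cells; signal is phosphorylated S6 detected by cytoblot immunostaining with HRP secondary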
[8] = molecular target: NADPH oxidase 2 (Homo sapiens) (UniProt P04839); experiment: NOX2-dependent H2O2 signal modulators, primary screen, NOX inhibitor project, cell-based, HEK293-NOX2, PMA-stimulated, Amplex Red fluorescence (AID 1159); details: 45 min, higher = more signal, called active from +8 up or from −8 down; also: test concentration not given here
[9] = molecular target: NADPH oxidase 4 (Homo sapiens) (UniProt Q9NPH5); experiment: NOX4-dependent H2O2 signal modulators, primary screen, NOX inhibitor project, cell-based, HEK293-NOX4, tetracycline-induced, Amplex Red fluorescence (AID 1160); details: 45 min, higher = more signal, called active from +8 up or from −8 down
[10] = molecular target: NADPH oxidase 5 (Homo sapiens) (UniProt Q96PH1); experiment: NOX5-dependent H2O2 signal modulators, primary screen, NOX inhibitor project, cell-based, HEK293-NOX5, Amplex Red fluorescence (AID 1161); details: HEK293-NOX5, ionomycin, 45 min, higher = more signal
[11] = A549 cell viability effects, profiling panel, calcein-AM fluorescence, 48 h, basal (AID 1162); details: higher = more signal; also: test concentration not given here
[12] = adipocyte viability effects, profiling panel, cell-based, 3T3-L1 adipocytes, calcein-AM fluorescence, 48 h, basal (AID 1163); details: 3T3-L1 adipocytes viability, higher = more signal; also: test concentration not given here
[13] = HepG2 cell viability effects, profiling panel, calcein-AM fluorescence, 48 h, basal (AID 1164); details: higher = more signal; also: test concentration not given here
[14] = MM1S cell viability effects, profiling panel, calcein-AM fluorescence, 48 h, basal (AID 1165); details: higher = more signal;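 also: viability of MM1S multiple myeloma cells under basal unstimulated conditions; test concentration not given here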
[15] = basal RPMI8226 viability, no added stimulus, profiling panel, cell-based, calcein-AM fluorescence, 48 h, PK04 Diversity Set (AID 1166); details: RPMI8226 myeloma viability, higher = more signal;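 also: cells grown under basal conditions without added stimulus; test concentration not given here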
[16] = basal HepG2 mitochondrial membrane potential changes, profiling panel, cell-based, JC-1 fluorescence, 24 h, 100 nL compound (AID 1167); details: higher = more signal; also: test concentration not given here
[17] = basal 3T3-L1 adipocyte mitochondrial potential changes, profiling panel, cell-based, JC-1 fluorescence, 3T3-L1 adipocytes, 24 h, 100 nL compound (AID 1168); details: JC-1 mitochondrial fluorescence, higher = more signal, called active from +8 up or from −8 down; also: test concentration not given here
[18] = basal RPMI8226 mitochondrial membrane potential changes, profiling panel, cell-based, JC-1 fluorescence, 24 h, 100 nL compound (AID 1169); details: RPMI8226 myeloma, JC-1 mitochondrial potential fluorescence, higher = more signal; also: test concentration not given here
[19] = basal MM1S mitochondrial membrane potential changes, profiling panel, cell-based, JC-1 fluorescence, 24 h, 100 nL compound (AID 1170); details: higher = more signal; also: test concentration not given here
[20] = A549 lung cancer cell viability effects, profiling panel, resazurin fluorescence, 24 h, PK04 Diversity Set (AID 1171); details: higher = more signal, called active from +8 up or from −8 down; also: test concentration not given here

Chain of NADPH oxidase 2 (Homo sapiens) (P04839 whole entry, looked up): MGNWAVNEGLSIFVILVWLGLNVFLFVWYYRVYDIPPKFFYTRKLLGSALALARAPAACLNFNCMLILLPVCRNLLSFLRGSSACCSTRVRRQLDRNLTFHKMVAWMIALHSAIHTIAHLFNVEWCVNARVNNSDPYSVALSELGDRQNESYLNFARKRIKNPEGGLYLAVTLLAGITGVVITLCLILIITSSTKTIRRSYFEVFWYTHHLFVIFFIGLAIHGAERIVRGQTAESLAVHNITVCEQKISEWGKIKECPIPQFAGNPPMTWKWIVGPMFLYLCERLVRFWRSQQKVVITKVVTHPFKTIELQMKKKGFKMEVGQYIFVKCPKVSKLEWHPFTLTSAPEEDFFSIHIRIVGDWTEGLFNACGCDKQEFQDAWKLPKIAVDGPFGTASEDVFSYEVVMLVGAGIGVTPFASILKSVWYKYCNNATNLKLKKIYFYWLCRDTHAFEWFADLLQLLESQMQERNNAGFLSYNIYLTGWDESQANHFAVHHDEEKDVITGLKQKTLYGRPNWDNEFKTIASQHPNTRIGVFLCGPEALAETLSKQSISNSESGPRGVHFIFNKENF
Chain of NADPH oxidase 5 (Homo sapiens) (Q96PH1 whole entry, looked up): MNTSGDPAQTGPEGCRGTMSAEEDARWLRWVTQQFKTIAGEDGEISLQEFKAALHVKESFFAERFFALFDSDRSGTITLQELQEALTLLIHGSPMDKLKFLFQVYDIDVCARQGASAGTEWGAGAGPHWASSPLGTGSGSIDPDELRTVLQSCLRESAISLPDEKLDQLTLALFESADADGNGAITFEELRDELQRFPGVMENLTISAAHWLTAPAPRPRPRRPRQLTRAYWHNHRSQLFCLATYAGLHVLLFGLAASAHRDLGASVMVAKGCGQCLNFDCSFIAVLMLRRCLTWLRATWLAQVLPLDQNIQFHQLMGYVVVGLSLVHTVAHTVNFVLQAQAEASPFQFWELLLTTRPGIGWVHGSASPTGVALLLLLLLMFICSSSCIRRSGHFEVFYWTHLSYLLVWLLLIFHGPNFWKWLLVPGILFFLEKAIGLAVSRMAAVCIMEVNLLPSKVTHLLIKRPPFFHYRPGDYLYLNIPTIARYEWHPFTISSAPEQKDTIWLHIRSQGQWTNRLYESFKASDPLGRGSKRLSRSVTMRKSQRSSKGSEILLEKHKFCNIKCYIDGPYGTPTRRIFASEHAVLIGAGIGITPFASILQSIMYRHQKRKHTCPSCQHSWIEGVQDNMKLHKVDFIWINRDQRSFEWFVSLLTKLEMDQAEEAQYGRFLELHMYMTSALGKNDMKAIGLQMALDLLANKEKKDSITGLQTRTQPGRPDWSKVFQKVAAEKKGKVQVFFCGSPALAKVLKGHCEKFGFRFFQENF
Chain of NADPH oxidase 4 (Homo sapiens) (Q9NPH5 whole entry, looked up): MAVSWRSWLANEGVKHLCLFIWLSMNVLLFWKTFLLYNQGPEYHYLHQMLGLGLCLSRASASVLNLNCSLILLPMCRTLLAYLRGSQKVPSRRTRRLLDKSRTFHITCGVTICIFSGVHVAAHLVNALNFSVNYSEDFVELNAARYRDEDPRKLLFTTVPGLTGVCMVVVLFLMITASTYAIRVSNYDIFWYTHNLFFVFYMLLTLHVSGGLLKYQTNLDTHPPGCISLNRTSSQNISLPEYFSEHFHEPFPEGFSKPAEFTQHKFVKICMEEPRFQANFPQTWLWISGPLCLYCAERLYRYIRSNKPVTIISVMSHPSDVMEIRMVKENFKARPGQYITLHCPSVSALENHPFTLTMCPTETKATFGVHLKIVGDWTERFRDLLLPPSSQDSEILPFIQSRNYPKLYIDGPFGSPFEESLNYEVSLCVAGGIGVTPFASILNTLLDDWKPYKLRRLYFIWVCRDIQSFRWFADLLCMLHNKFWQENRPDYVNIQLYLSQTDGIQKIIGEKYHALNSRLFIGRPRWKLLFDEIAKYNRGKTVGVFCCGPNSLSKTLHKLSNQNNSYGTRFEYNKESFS

SMILES | z-score [1] | composite z-score [2] | z-score [3] | z-score [4] | z-score [5] | z-score [6] | z-score [7] | z-score [8] | z-score [9] | z-score [10] | z-score [11] | z-score [12] | z-score [13] | z-score [14] | z-score [15] | z-score [16] | z-score [17] | z-score [18] | z-score [19] | z-score [20]
COc1cc(NN2C(C(O)c3ccco3)C=CC3C(=O)N(c4ccccc4)C(=O)C32)cc(OC)c1OC (stereo not given) | -1.37 (inactive) | -0.441 | 0.886 (inactive) | -1.47 (inactive) | 1.06 (inactive) | -1.28 (inactive) | 1.29 | -3.15 (inactive) | -4.23 (inactive) | -5.73 | -0.5 | 0.117 | -0.337 | 0.0511 | -0.307 | -0.955 | -0.967 (inactive) | 0.187 | -1.31 | -1.54 (inactive)
O=C(OCc1ccccc1)C1=CCC2c3[nH]c4ccccc4c3C(=O)C1N2S(=O)(=O)c1ccccc1[N+](=O)[O-] (stereo not given) | -1.33 (inactive) | -0.192 | 7.08 (inactive) | 2.13 (inactive) | 0.105 (inactive) | 1.1 (inactive) | -0.605 | 0.663 (inactive) | -0.294 (inactive) | -1.97 | -0.725 | -0.816 | -0.267 | -0.624 | -0.286 | -3.06 | -4.43 (inactive) | -1.14 | -3.28 | -0.311 (inactive)
NCCCCCCNC(=O)[C@@H]1C[C@@H]2C(=O)NCC(=O)N2[C@@H]1c1ccc(O)cc1 | 0.812 (inactive) | -0.0126 | 0.846 (inactive) | 1.04 (inactive) | 4.22 (inactive) | 0.497 (inactive) | 0.257 | -0.302 (inactive) | 0.4 (inactive) | 0.182 | -1.17 | 0.544 | -1.07 | 0.307 | 0.0172 | -0.479 | 0.172 (inactive) | -0.796 | -0.365 | -0.368 (inactive)
C=CCOC(=O)[C@H]1[C@@H]2C(=O)O[C@@H](c3ccccc3)[C@@H](c3ccccc3)N2[C@@H](c2ccc(OCCOC(=O)[C@H]3C[C@H]4C(=O)N[C@@H](CCCCNC(C)=O)C(=O)N4[C@H]3c3ccc(O)cc3)cc2)[C@]12C(=O)Nc1ccc(I)cc12 | -1.8 (inactive) | 0.204 | -0.858 (inactive) | 0.461 (inactive) | 0.675 (inactive) | -0.214 (inactive) | -0.635 | 1.36 (inactive) | 0.823 (inactive) | 0.935 | -0.143 | -0.0346 | -0.251 | -2.94 | -2.69 | 1.46 | 0.585 (inactive) | -0.538 | -1.44 | 0.974 (inactive)
Cc1ccc(N2C(=O)c3ccccc3[C@@H](C(=O)NC3CC3)[C@@H]2c2ccc(CO)cc2)nc1 | -0.0739 (inactive) | -0.138 | 1.92 (inactive) | -0.325 (inactive) | 0.62 (inactive) | -0.0389 (inactive) | -0.179 | 0.355 (inactive) | -0.647 (inactive) | -1.51 | -0.684 | 0.516 | -0.774 | 0.0291 | -2.27 | -0.0756 | -0.289 (inactive) | 0.755 | -0.446 | 0.771 (inactive)
O=C1OCCC/C=C\[C@H]2OC34C=CCN(Cc5ccccc5)C(=O)[C@H]3N(CCCO)C(=O)[C@@H]4C12 (stereo not given in full) | 0.616 (inactive) | 0.042 | 1.21 (inactive) | 0.486 (inactive) | -0.0156 (inactive) | 0.211 (inactive) | -0.506 | 1.76 (inactive) | -1.71 (inactive) | 2.38 | -0.0592 | -0.0687 | 0.556 | 1.58 | 0.438 | 0.315 | 0.478 (inactive) | 0.0319 | 1.44 | 0.0483 (inactive)
COCCOC(=O)N1C(=O)[C@@]2(c3cc(C#CCNC(N)=O)ccc31)[C@H](C(=O)N1CCN(c3ncccn3)CC1)[C@H]1C(=O)O[C@H](c3ccccc3)[C@H](c3ccccc3)N1[C@@H]2c1ccc(OCCO)cc1 | -0.492 (inactive) | 0.267 | 6.11 (inactive) | 1.93 (inactive) | 1.26 (inactive) | 0.778 (inactive) | -0.319 | 1.64 (inactive) | 0.971 (inactive) | -0.121 | 0.572 | 0.148 | 0.548 | 0.63 | 0.287 | -2.07 | 1.6 (inactive) | -0.863 | -1.51 | -0.465 (inactive)
C=CC[C@@]12N=C(c3ccc(OCCCO)cc3)O[C@@H]1c1ccccc1N(C)C2=O | 1.12 (inactive) | 0.349 | 33.2 (active) | 32.3 (active) | 2.02 (inactive) | 3.46 (inactive) | 0.368 | -2.99 (inactive) | -0.963 (inactive) | -1.85 | -0.588 | 0.596 | -1.33 | -1.79 | -2.61 | 0.0239 | 1.51 (inactive) | -1.12 | -0.767 | -0.0732 (inactive)
CC(C)[Si](C#Cc1ccc(Oc2ccccc2)cc1)(O[Si](C#Cc1ccc(Oc2ccccc2)cc1)(C(C)C)C(C)C)C(C)C | 0.555 (inactive) | -0.103 | 2.62 (inactive) | 1.85 (inactive) | 0.226 (inactive) | 1.39 (inactive) | 0.335 | 1.49 (inactive) | 1.46 (inactive) | -1.34 | 0.271 | 0.587 | -0.377 | -1.58 | -0.743 | -0.683 | 0.733 (inactive) | 0.0384 | -0.00729 | 0.162 (inactive)
